ATXN2 expr inh = Primary qHTS for Inhibitors of ATXN expression. hit rate 0.72% among 360,000. Potency, µM (doses to about 57 µM), for inactives: top-dose activity change, negative = inhibition, actives largely listed as inhibitors. HEK-293 ATXN2-luciferase reporter, luminescence, 24 h; further: on the % scale 0 is the no-effect control and ±100 the full control effect; nearly all actives have a fitted effect of over 55% in size
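ATXN2-luciferase reporter cells (luciferase flanked by upstream and downstream ATXN2 gene portions) were treated 24 h at 37 °C with compounds at up to 57 uM. SteadyGlo luminescence gave expression; GF-AFC fluorescence gave viability.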
TGFb SMAD3 inh = qHTS for Inhibitors of TGF-b | HepG2 CAGA-GFP TGF-b/SMAD3 reporter, GFP fluorescence, 18 h; TGF-beta stimulated, 500 pg/mL final | Potency, µM (doses to about 46.1 µM), for inactives: at the top dose activity, negative = inhibition, most hits filed as inhibitors | hit rate 1.2% among 410,000 | AID 588855, 2011; further: on the % scale 0 is the no-effect control and ±100 the full control effect; nearly all actives have a fitted effect of over 65% in size
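Inhibition was scored as loss of TGF-beta-induced (500 pg/mL final, 18 hours, 37 degrees C) GFP in HEPG2 cells carrying a CAGA-GFP reporter, in DMEM with 1% FBS. Well GFP was summed per cell; Activity was normalised to unstimulated and stimulated DMSO wells, then concentration-response fitting.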
HttQ103 aggreg = qHTS Multiplex Assay to Identify Dual Action Probes in a Cell Model of Huntington: Aggregate Formation (GFP); PC12 HttQ103-GFP aggregates, Acumen cytometry, 40 h; hit rate 1.1% among 220,000; Potency, µM (series often up to 46.1 µM), for the others: top-dose activity change, negative = inhibition, most hits filed as inhibitors; further: on the % scale 0 is the no-effect control and ±100 the full control effect; nearly all actives have a fitted effect of over 60% in size
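Quantitative HTS on tebufenozide-induced (100 nM) PC12 cells stably expressing polyQ103 Huntingtin exon 1–GFP. Reduction of bright GFP aggregates, detected by laser scanning cytometry after lysis, identified actives across the titration.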
HepG2 tox-1 = qHTS for Inhibitors of TGF-b: Cytotox Counterscreen. HepG2 CAGA-GFP viability, ATP luminescence, 18 h. Potency, µM (titrated, usually from 46.1 µM), for inactives: top-dose activity change, negative = cytotoxicity, usual class: cytotoxic. hit rate 0.76% among 410,000. AID 588856, 2011
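HepG2 CAGA-GFP cells (1000/well, DMEM with 1% FBS) received compound, then TGF-beta at 500 pg/mL final, and were incubated 18 hours at 37 degrees C. Viability was read by CellTiter-Glo luminescence. Media-only wells were set as complete cell-killing and DMSO as no toxicity.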
HTT cytoprotect = qHTS Multiplex Assay to Identify Dual Action Probes in a Cell Model of Huntington: Cytoprotection (ATP); hit rate 0.14% among 230,000; Potency, µM (series often up to 56.4 µM), inactives show cytoprotection (ATP increase), actives largely listed as activators; PC12 HTT-Q103 induced, cytoprotection, ATP luminescence, 40 h; further: % of control where 0% means no effect; nearly all actives have a fitted effect of over 45% in size
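PC12 cells with ecdysone-inducible HTT exon 1 Q103-GFP, induced with 100 nM tebufenozide and co-treated with library compounds in a dose series (1536-well, 1500 cells/well). Cytoprotection read as ATP content by ATPlite luminescence.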
ATXN viability = Viability Counterscreen for Primary qHTS for Inhibitors of ATXN expression | Potency, µM (series often up to 56.7 µM), most hits filed as cytotoxic | hit rate 0.49% among 400,000 | S2 cells (HEK-293 line with an ATXN2-luciferase reporter) viability, CellTiter-Fluor protease fluorescence, 24 h | AID 651635, 2014; further: nearly all actives have a fitted effect of over 40% in size
TGFb confirm = qHTS for Inhibitors of TGF-b: Confirmation of Cherry Picks; Potency, µM (highest dose often 46.1 µM), without a hit: at the top dose activity, negative = inhibition, most hits filed as inhibitors; hit rate 63% among 1,600; AID 720534, 2013; shares compounds with TGFb SMAD3 inh; HepG2 CAGA-GFP TGF-b reporter, GFP fluorescence, 18 h; cells stimulated with TGF-beta, 500 pg/mL; further: on the % scale 0 is the no-effect control and ±100 the full control effect; nearly all actives have a fitted effect of over 65% in size
HepG2 tox-2 = qHTS for Inhibitors of TGF-b: Cytotox Counterscreen for Cherry Picks; hit rate 27% among 1,600; Potency, µM (doses to about 46.1 µM), inactives show at the highest dose activity, negative = cytotoxicity, hits mostly inhibitors; shares compounds with TGFb SMAD3 inh; HepG2 CAGA-GFP viability, ATP luminescence, 18 h; cells stimulated with TGF-beta, 500 pg/mL; further: on the % scale 0 is the no-effect control and ±100 the full control effect; nearly all actives have a fitted effect of over 70% in size
CCL64 TGFb inh = qHTS for Inhibitors of TGF-b: CCL64 Cells Orthogonal Assay for Cherry Picks; shares compounds with TGFb SMAD3 inh; CCL64 CAGA-GFP reporter, TGF-b stimulated, GFP fluorescence, 18 h; Potency, µM (top dose mostly 46.1 µM), inactives show at the top dose activity, negative = inhibition, hits mostly inhibitors; hit rate 41% among 1,600; AID 720536, 2013; further: nearly all actives have a fitted effect of over 65% in size
COP TGFb inh = qHTS for Inhibitors of TGF-b: Hit Validation in HepG2 Cells using COP promoter; shares compounds with TGFb SMAD3 inh; HepG2 COP-GFP TGF-b reporter, GFP fluorescence, 18 h; cells stimulated by added recombinant TGF-beta; Potency, µM (highest dose often 46.1 µM), without a hit: top-dose activity, negative = inhibition, hits mostly inhibitors; hit rate 3% among 1,600; AID 720537, 2013; further: nearly all actives have a fitted effect of over 70% in size
Numbers without * were called inactive; i = inactive; u = inconclusive; x = not tested or not shown; [ ] = another dose, or the depositor's remark. Rows were chosen to be rich in hits. Some 2.8% of all compounds tested hit in one or more screens of this group. The call rests on the fitted dose curve; in most records, active means well fitted curve in the direction sought with a large enough effect; inconclusive means small, poorly fitted or top-dose-only effect, or another doubt; inactive means no such curve, though single readings can be large; an effect the other way counts as inactive or inconclusive. Potency means the concentration at half of the fitted maximal effect.

SMILES	ATXN2 expr inh	TGFb SMAD3 inh	HttQ103 aggreg	HepG2 tox-1	HTT cytoprotect	ATXN viability	TGFb confirm	HepG2 tox-2	CCL64 TGFb inh	COP TGFb inh
C=CCn1c(SCC(=O)Nc2cc3oc4ccccc4c3cc2OC)nnc1-c1cnccn1	-19%	-2%	-20%	-25%	1%	i	x	x	x	x
O=c1cc(NS(=O)(=O)c2ccccc2)nc(SCc2ccc(Cl)cc2)[nH]1	3%	4µM*	-10%	-50%	11%[1.9 µM]	u	u	-24%	18µM*	4%
Cc1cccc(C)c1Nc1ncnc(N)c1[N+](=O)[O-]	-2%	2%	-13%	8%	3%[10 µM]	i	x	x	x	x
CCCCC(=O)NC(c1cccc([N+](=O)[O-])c1)c1ccc2cccnc2c1O (stereo unspecified)	x	u	x	10%	x	u	10µM*	7.3µM*	u	10%
CCOc1ccc(NC(=O)CSc2ncc(-c3ccc(F)cc3)n2Cc2ccco2)cc1	-24%	16µM*	-7%[9.22 µM]	-25%	15%[10 µM]	i	26µM*	u	u	39%
O=C(COc1cccc(F)c1)N[C@@H](Cc1ccccc1)c1nc2ccccc2[nH]1	x	u	1%	-28%	11%[1.9 µM]	i	u	-10%	-13%	-12%
O=C(c1cnn2c(C(F)(F)F)cc(-c3ccccc3)nc12)N1CCCCC1c1cccnc1 (stereo unspecified)	-33%	-9%	30%[9.22 µM]	0%	-37%[1.9 µM]	i	x	x	x	x
CC#C[C@]1(O)CC[C@H]2[C@@H]3CCC4=CC(=O)CCC4=C3[C@H](c3ccc(N(C)C)cc3)C[C@@]21C	x	x	x	x	-44%	x	x	x	x	x
OCC(O)CS (stereo unspecified)	8%	x	8%	x	-7%	i	x	x	x	x
Cc1ccccc1-c1ccc(CN2CCc3nnc(CNC(=O)c4ccccn4)n3CC2)cc1	x	x	x	x	x	i	x	x	x	x
Cc1ccc2nc(SCC(=O)Nc3cc(C(F)(F)F)ccc3N3CCOCC3)[nH]c2c1	-20%	10µM*	30%	-20%	-69%[10 µM]	u	1.8µM*	-9%	0.73µM*	-19%
CCc1cccc(NC(=O)COC(=O)c2ccccc2OCc2ccccc2Br)c1	x	u	x	-12%	x	x	x	x	x	x
Cc1[nH]c2ccccc2c1C(=O)CNc1ccc(Br)cc1	x	u	x	-31%	x	x	x	x	x	x
Cc1cccc(N(C)S(=O)(=O)c2ccc(-c3cnc(C4CC4)o3)cc2)c1	x	7.9µM*	x	-2%	x	u	4.6µM*	u	6.5µM*	30%
CC(C)C[C@H]1CNC(=S)N1C[C@H]1CCCN1C[C@H](CC(C)C)N1C[C@H](Cc2ccc(O)cc2)N(CCc2ccccc2)C1=S	u	7.1µM*	x	-97%	x	7.1µM*	u	21µM*	23µM*	24%
COc1cc(/C=N/n2cc(-c3ccccc3)[nH]c2=S)cc(OC)c1O	x	16µM*	4%[9.22 µM]	-2%	2%[10 µM]	i	15µM*	1%	-30%	3%
Cc1cc(/C=N/NC(N)=S)c(C)n1-c1cccc(Cl)c1	-19%	11µM*	-6%	-19%	x	u	15µM*	-24%	16µM*	44%
CSc1ccc(-c2ccc3c(c2)CC(CNC(=O)Cn2nc(C)nc2C)O3)cc1 (stereo unspecified)	x	x	x	x	x	i	x	x	x	x
CC(=NNC(=S)N1CCCCC1)c1ccccn1	x	0.63µM*	x	-70%	x	u	1.3µM*	u	0.65µM*	-7%
Cc1ccccc1OCC(O)Cn1c(=N)n(Cc2ccccc2)c2ccccc21 (stereo unspecified)	u	7.1µM*	-9%[9.22 µM]	7.9µM*	-8%[10 µM]	32µM*	u	u	u	-27%
COc1cc(/C=C/c2ccnc3ccccc23)cc(OC)c1OC	x	-4%	x	-30%	x	x	x	x	x	x
O=C(Nc1ccc(Cl)cc1)Nc1ccc2c(c1)OCO2	26%	-15%	x	1%	x	i	x	x	x	x
COc1ccc(-c2cc(C(=O)N(C)CC(=O)Nc3cccc(F)c3)c3ccccc3n2)cc1	-10%	u	x	-11%	x	u	18µM*	u	u	82%
CCOc1ccc(CCN2C(=S)N([C@@H](CC(C)C)CN3CCC[C@@H]3CN3C(=S)NC[C@@H]3Cc3ccccc3)C[C@@H]2Cc2ccc(O)cc2)cc1	-23%	7.9µM*	x	-16%	x	i	u	u	u	27%
CC(=O)c1ccccc1-c1ccc2c(c1)CC(CNC(=O)c1ccnc(Cl)c1)O2 (stereo unspecified)	x	x	x	x	x	i	x	x	x	x
SMILES	ATXN2 expr inh	TGFb SMAD3 inh	HttQ103 aggreg	HepG2 tox-1	HTT cytoprotect	ATXN viability	TGFb confirm	HepG2 tox-2	CCL64 TGFb inh	COP TGFb inh
COc1ccccc1NS(=O)(=O)c1cc(NC(=O)Nc2ccccc2)ccc1N1CCCCC1	10%	11µM*	u	-5%	-28%[10 µM]	i	7.3µM*	-17%	u	-2%
CC(C)(C)CC(C)(C)N=C1Nc2ccc([N+](=O)[O-])cc2N[C@]12C[C@H]1CCCC(=O)N3CC[C@@H](C2)[C@@H]13	x	u	x	-27%	x	x	x	x	x	x
Cc1ccccc1OCCNC(=O)c1ccccc1Sc1ccccc1C#N	0%	10µM*	32%	-26%	-23%	i	-25%	-6%	-16%	-1%
Cc1cccc(CNc2ccc(C(CC(N)=O)NC(=O)Cc3cccc4ccccc34)cc2[N+](=O)[O-])c1 (stereo unspecified)	-30%	u	14%[9.22 µM]	-17%	17%[10 µM]	u	u	u	1.6µM*	-25%
Cc1cc(O)c(C)c(C)c1O	-2%	x	x	x	x	i	x	x	x	x
O=C1CC(c2ccco2)Cc2[nH]c(=O)c(C(=O)Nc3ccccc3)cc21 (stereo unspecified)	x	6%	x	-11%	x	x	x	x	x	x

Screening results as filed in PubChem BioAssay.
